AMA1 RON2 block – AMA1-RON2 (P. falciparum) interaction inhibition; AlphaScreen AMA1-biotinylated RON2 peptide binding; Potency, µM (highest dose often 58.2 µM), for inactives: at the top dose activity change, negative = inhibition, usual class: inhibitors; 360,000 compounds, 0.2% hits; AID 720542;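 note: potency is the fitted concentration of half-maximal effect; 0% = vehicle wells and -100% = peptide control; nearly all actives have a fitted effect of over 45% in size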
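AMA1 (3D7) with his tag at 25 nM final met compounds first, then biotinylated RON2 peptide at 25 nM; detection used donor plus acceptor beads, 10 µg/mL apiece, read by AlphaScreen after 30 min at room temperature.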
TbPYK inhibitor – inhibitors of Trypanosoma brucei pyruvate kinase; Q57TT1; TbPYK enzyme, Kinase-Glo Plus ATP luminescence, 45 min; Potency, µM (titrated, usually from 76.8 µM), for the others: at the top dose activity, negative = inhibition, hits mostly inhibitors; 410,000 compounds, 0.12% hits; AID 624173; note: potency is the fitted concentration of half-maximal effect; % is set by controls: 0 for no effect and ±100 for the full control effect; nearly all actives have a fitted effect of over 50% in size
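Activity of T. brucei pyruvate kinase was followed by Kinase-Glo Plus luminescence after the enzyme reacted 45 min at room temperature with 130 uM ADP (final) and substrate. Test compounds were added before ADP at multiple concentrations.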
LmPK inh – inhibitors of Leishmania mexicana pyruvate kinase. Q27686. purified LmPK, Kinase-Glo ATP luminescence, 1 h. Potency, µM (titrated, usually from 57.5 µM), for inactives: at the top dose activity change, negative = inhibition, hits mostly inhibitors. 290,000 compounds, 0.37% hits. AID 1721; note: potency is the fitted concentration of half-maximal effect; % is set by controls: 0 for no effect and ±100 for the full control effect
Target sequence (Q27686 whole entry, looked up): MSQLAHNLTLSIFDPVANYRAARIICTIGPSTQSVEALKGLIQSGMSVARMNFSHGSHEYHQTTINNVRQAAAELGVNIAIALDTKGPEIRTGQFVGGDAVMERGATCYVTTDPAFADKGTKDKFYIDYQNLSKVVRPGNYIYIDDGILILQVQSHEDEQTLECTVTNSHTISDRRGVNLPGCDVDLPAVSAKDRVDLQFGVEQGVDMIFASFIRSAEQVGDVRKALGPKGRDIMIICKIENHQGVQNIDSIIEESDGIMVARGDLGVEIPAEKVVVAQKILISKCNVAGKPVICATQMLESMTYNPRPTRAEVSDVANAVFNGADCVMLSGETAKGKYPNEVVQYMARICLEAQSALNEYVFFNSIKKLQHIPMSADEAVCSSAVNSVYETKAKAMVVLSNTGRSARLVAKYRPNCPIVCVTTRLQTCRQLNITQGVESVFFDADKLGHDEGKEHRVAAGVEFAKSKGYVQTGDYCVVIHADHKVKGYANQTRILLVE
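qHTS format; LmPK 0.1 nM; substrates PEP 0.5 mM and ADP 0.1 mM. One-hour room-temperature incubation, then coupled luciferase luminescence; 0.5 nM enzyme wells mark activation.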
NS1 inh – blocks influenza NS1 protein function; Potency, µM (top dose mostly 46.1 µM), for the others: at the top dose activity, positive = more growth; 270,000 compounds, 0.4% hits; AID 2326; calls by dose curve; note: potency is the fitted concentration of half-maximal effect; actives are rising curves; nearly all actives have a fitted effect of over 50% in size
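Recovery from NS1-induced slow growth read by OD600 in budding yeast switched to galactose assay medium (pH 6.0, -URA) at 1:100 dilution. Compound 23 nl per well; the matching strain lacking NS1 serves as control.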
RE007 growth inh – less growth of the S. pombe RE007 Vpr strain; S. pombe RE007 Vpr strain, BacTiter-Glo ATP luminescence, 24 h; Potency, µM (top dose mostly 92.2 µM), without a hit: at the highest dose activity change, negative = less growth, most hits filed as inhibitors; 360,000 compounds, 0.21% hits; AID 651644; active = well fitted falling curve with a large enough effect; inconclusive = small, poorly fitted or top-dose-only effect; inactive = no such curve, though single readings can be large or run the other way; note: potency is the fitted concentration of half-maximal effect; % is set by controls: 0 for no effect and ±100 for the full control effect; nearly all actives have a fitted effect of over 50% in size
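Fission yeast strain RE007, carrying one chromosomally integrated HIV-1 vpr copy, was seeded at OD 0.01 in PMG+AL medium with 23 nL pinned compound. After 24 h at 30 °C and 99% humidity, viability was read by BacTiter-Glo luminescence.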
Flu NS1 inh – validation of influenza NS1 protein function inhibitors; shares compounds with NS1 inh; influenza NS1 function cell assay, 15-point titration; activity change, negative = inhibition, % at 32.9 µM; 1,400 tested, under 10 active; AID 492980; calls by dose curve; note: 0% is about no effect
PR8 titer – influenza virus titer reduction, NS1 project. shares compounds with NS1 inh. MDCK infected influenza A/PR/8/34, virus titer TCID50; stronger effect = lower value. virus titer (log TCID50), log10 TCID50 at 5 µM. 95 compounds, 30% hits; call rule not given here
* hit, by the source's call; ? = inconclusive; nt = not tested or not shown; [ ] = remark or other dose. Only some compounds are listed: those with a hit (about 0.92% of all), similar ones and a draw of the others. Unless noted, calls come from the whole dose curve; as a rule, active = well fitted curve in the direction sought with a large enough effect; inconclusive = small, poorly fitted or top-dose-only effect, or another doubt; inactive = no such curve, though single readings can be large; an effect the other way counts as inactive or inconclusive.

SMILES | AMA1 RON2 block | TbPYK inhibitor | LmPK inh | NS1 inh | RE007 growth inh | Flu NS1 inh | others
CCN(CC)C(=O)CSc1nc2cc3c(cc2c(=O)n1CCCC(=O)NCc1ccc(OC)cc1)OCO3 | 6% | -1% | 5% | nt | 7% | nt
COc1cccc(NS(=O)(=O)c2ccc3c(c2)C2C=CCC2C(c2ccc(C(=O)O)cc2)N3)c1 (stereo unspecified) | ? | ? | 3% | 10µM* | -25% | 9
Cc1cccc(C)c1NC(=O)CCCCCC1NC(=O)NC1C (stereo unspecified) | -13% | -3% | 1% | nt | -7% | nt
Clc1ccc(N2CCN(c3ncnc4c3oc3ccccc34)CC2)cc1 | 2% | 1% | -4% | ? | -3% | -3
CCOc1ccc(C(=O)NCc2nc3cccnc3n2Cc2cccc(OC)c2)cc1 | nt | 2% | nt | nt | nt | nt
CCn1c2ccccc2c2cc(N=C3SC(CC(=O)Nc4ccccc4OC)C(=O)N3C)ccc21 (stereo unspecified) | 15% | -4% | 4% | 4µM* | -5% | -25
CSCCC(NC(=O)[C@H](Cc1c[nH]c2ccccc12)NC(=O)CNC(=O)[C@H](CCSC)NC(=O)[C@H](Cc1ccc(OS(=O)(=O)O)cc1)NC(=O)[C@@H](N)CC(=O)O)C(=O)N[C@@H](CC(=O)O)C(=O)N[C@@H](Cc1ccccc1)C(N)=O (stereo partly specified) | nt | 3% | nt | nt | nt | nt
COc1ccc(C(=O)N2CCN(S(=O)(=O)c3ccc(C)cc3C)CC2)cc1OC | -8% | 0% | -1% | -48% | 5% | nt
COc1ccc(OC)c2[nH]c(=O)c(CCNS(=O)(=O)c3ccc(Cl)cc3)cc12 | 4% | -1% | 9% | 4% | 11% | nt
Cc1nc(C)c(-c2nnc(-c3ccccc3Cl)o2)cc1C(=O)NN | 85% | 0% | -4% | 21% | 2% | nt
CCCOc1ccc(C(=O)Nc2cc(-c3nn4c(C)nnc4s3)ccc2C)cc1 | 9% | -6% | 10% | 4.5µM* | 2% | 5
CC(C)c1ccc(NC(=O)CSc2nc(=O)n(Cc3ccccn3)c3c2CCC3)cc1 | nt | -4% | nt | nt | nt | nt
COc1ccc(-c2c(C)nc(N)nc2-c2ccc(OCc3ccc(C)cc3)cc2O)cc1OC | 5% | 2% | 4% | 3.2µM* | 2% | 2
COC(=O)C1=Nc2ccccc2/C1=C\c1c(O)n(-c2ccc(Br)cc2)c(=O)[nH]c1=O | 8%[11.6 µM] | -14% | 3% | 10µM* | -29% | -35
CCc1ccccc1OCCCOc1ccc(OC)cc1 | 41% | -3% | -2% | 2.8µM* | -6% | -38 | PR8 titer=8
CCOc1cccc(N2C(=O)/C(=C/c3ccco3)C(=O)NC2=S)c1 | ? | ? | 2% | ? | 3% | nt
COC(=O)c1cccc(NC(=O)c2onc3c2CCCC3)c1 | -23% | -26% | ? | -19% | ? | nt
NC(Cc1cc(O)c(O)cc1O)C(=O)O (stereo unspecified) | nt | nt | nt | 8.9µM* | nt | -14
Fc1ccc(C(c2ccc(F)cc2)N2CCN(CC=Cc3ccccc3)CC2)cc1 | nt | -6% | nt | nt | nt | nt
Cc1ccc(Cn2c(SCC(=O)N3CC(=O)Nc4ccccc43)nc3ccccc3c2=O)cc1 | 10% | -11% | 1% | 13µM* | -2% | 6
CCC(C)N(C(=O)COC(=O)c1[nH]c(C)c(C(C)=O)c1C)C1CCS(=O)(=O)C1 (stereo unspecified) | 5% | 0% | 6% | 3.2µM* | 6% | 1
COc1ccc(/C=C(/NC(=O)c2ccc(OC)c(OC)c2)C(=O)NCCc2c[nH]c3ccccc23)cc1 | -11% | -1% | 2% | 7.9µM* | ? | 4

Screening results as filed in PubChem BioAssay.
